These results are taken from PubChem BioAssay (NCATS).

The nature of test [1]: Primary qHTS for small molecule stabilizers of the endoplasmic reticulum resident proteome: Secreted ER Calcium Modulated Protein (SERCaMP) assay (AID 1508630). The method, boiled down:
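GLuc-SERCaMP-expressing SH-SY5Y cells, pretreated 16 h with compound, are challenged with thapsigargin to empty ER calcium stores; after 4 h, coelenterazine is added directly to the medium and luminescence is imaged.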
(In general: Quantitative high-throughput screening tests each substance at several concentrations.)

Test [2] addresses Lysosomal acid glucosylceramidase (Homo sapiens) (UniProt P04062). The test is described as follows: Glucocerebrosidase-p2 (AID 348; in the data active = potency below about 10 µM; also: potency is read from the fitted curve at half-maximal effect). The conditions noted are these: purified GBA, blue fluorogenic substrate, 40 min. The method, boiled down:
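Compounds titrated from 0.6 nM upwards against 0.2 nM enzyme in pH 5.9 citric acid/KH2PO4, taurocholate, tween-20; blue fluorogenic substrate 80 uM, 40 min room temperature, stopped and read Ex 365/Em 440 for AC50.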

Test [3] can be described thus: AP1 Signaling Pathway (AID 357; active = well fitted curve in either direction with a large enough effect, not every such curve was filed as active;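 also: ME-180 reporter cells stimulated with EGF at its EC50 level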). The conditions noted are these: ME-180 AP-1-bla reporter, EGF-induced, beta-lactamase ratio, 5 h; at 7.69 µM (top of the series) unless noted. The procedure, abridged:
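Read-out was the 460nm/530nm emission ratio (excitation 405nm) after CCF4 loading for 2.5 hours at room temperature. Cells carried an AP-1-driven beta-lactamase reporter, were stimulated with EC50 EGF plus compound for 5 hours, and AC50 values came from titrations.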

Test [4] addresses Cytochrome P450 1A2 (Homo sapiens) (UniProt P05177). The test is described as follows: p450-cyp1a2 (AID 410; calls by dose curve). The procedure, abridged: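 Luminescent readout of luciferin formed from Luciferin-ME by human CYP1A2; data normalized against complete inhibition by 57 uM furafylline. Enzyme 20nM, substrate 100uM at Km, 100mM KPO4 buffer, 60 min reaction at room temperature.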
Test [5] is described as follows: NFAT Signaling Pathway (AID 444; active = well fitted curve in either direction with a large enough effect, not every such curve was filed as active;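 also: carbachol stimulus at about its EC50 of 1 µM final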). The conditions noted are these: Jurkat NFAT-bla M1, carbachol, beta-lactamase ratio, 5 h; at 7.69 µM (top of the series) unless noted. The method, boiled down: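 Jurkat cells carrying an NFAT-driven β-lactamase reporter and co-transfected muscarinic M1 receptor were treated with compound plus carbachol (1 uM final, an EC50 level) for 5 h at 37 °C. CCF4 loading followed for 1 h at RT; 460/530 nm ratio gave %activity.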

A short description of test [6]: Stat Signaling Pathway (AID 446; active = well fitted curve in either direction with a large enough effect, not every such curve was filed as active;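 also: ME-180 cervical cancer cells given 40 pM IL-6 alongside compound; SIE-controlled beta-lactamase reporter measured as 460/530 nm FRET emission ratio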). The conditions noted are these: ME-180 (cervical carcinoma) SIE beta-lactamase reporter, IL-6 stimulated, 5 h; at 7.69 µM (top of the series) unless noted. The procedure, abridged:
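ME-180 SIE-bla cells; overnight plating; cpd + IL-6 40 pM, 5 h, 37 C; LiveBLAzer 2.5 h RT; 460/530 nm emission ratio. Normalized to 300 pM IL-6 and 125 nM JAK inhibitor controls.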

The target of test [7] is Glucocorticoid receptor (Homo sapiens) (UniProt P04150). The experiment in a line: GR-EFC Redistribution (AID 451; calls by dose curve; also: potency is read from the fitted curve at half-maximal effect). The settings on record: CHO-K1 GR-EFC translocation, beta-gal luminescence, 2 h. The procedure, abridged:
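CHO-K1 cells stably expressing nuclear-localized β-gal enzyme acceptor and GR fused C-terminally to the enzyme donor fragment; ligand-driven nuclear translocation restores β-gal by complementation. Compounds titrated up to 46 uM final, 2 h at 37 °C; luminescence read.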

The target of test [8] is 3',5'-cyclic-AMP phosphodiesterase 4B (Homo sapiens) (UniProt Q07343). The test is described as follows: qHTS Assay for Inhibitors of PDE-IV (AID 607; active = well fitted activation curve with a large enough effect in the main read-out, with a control signal flat, not every such curve was filed as active). The procedure, abridged: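 ACTOne HEK293 cells carry a modified cAMP-gated CNG channel and express endogenous PDE4; plated 1000 cells/well, compounds up to 22.9 uM final. Membrane-potential dye fluorescence (ex 535/em 590) was read; parental cells received 10 uM forskolin + 100 uM RO 20-1724.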
Chain of 3',5'-cyclic-AMP phosphodiesterase 4B (Homo sapiens) (Q07343 whole entry, looked up): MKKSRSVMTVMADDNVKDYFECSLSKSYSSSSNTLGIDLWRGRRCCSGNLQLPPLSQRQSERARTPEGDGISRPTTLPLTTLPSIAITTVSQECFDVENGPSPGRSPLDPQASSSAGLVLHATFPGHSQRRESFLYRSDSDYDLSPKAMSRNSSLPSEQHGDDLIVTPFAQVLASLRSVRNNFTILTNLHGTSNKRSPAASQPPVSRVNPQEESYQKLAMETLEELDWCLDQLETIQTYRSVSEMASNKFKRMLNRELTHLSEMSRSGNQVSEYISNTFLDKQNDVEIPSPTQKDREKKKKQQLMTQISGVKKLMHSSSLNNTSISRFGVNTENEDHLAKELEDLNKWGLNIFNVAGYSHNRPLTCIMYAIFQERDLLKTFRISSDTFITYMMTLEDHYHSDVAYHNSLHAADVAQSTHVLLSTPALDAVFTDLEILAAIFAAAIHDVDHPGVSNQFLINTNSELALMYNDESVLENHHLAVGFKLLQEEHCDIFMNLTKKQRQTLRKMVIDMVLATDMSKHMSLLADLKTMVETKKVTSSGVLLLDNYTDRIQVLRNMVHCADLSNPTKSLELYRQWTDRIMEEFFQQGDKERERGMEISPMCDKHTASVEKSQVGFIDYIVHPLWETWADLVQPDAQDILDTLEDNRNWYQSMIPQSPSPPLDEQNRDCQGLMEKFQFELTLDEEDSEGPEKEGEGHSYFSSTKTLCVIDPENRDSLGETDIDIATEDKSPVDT

A short description of test [9]: qHTS Assay for Lipid Storage Modulators (AID 1519; calls by dose curve). The settings on record: Drosophila S3 cells, BODIPY lipid droplet/cell ratio, laser cytometry, cells loaded with oleic acid. The procedure, abridged: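 Cells seeded at 5,000 per well were treated with compounds over a concentration series and loaded with oleic acid (400 uM, as added). Lipid droplet fluorescence (488 nm excitation, 500-530 nm channel) was read by laser-scanning cytometry and normalized to 20 uM Triacsin C.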

Test [10] deals with Rap guanine nucleotide exchange factor 3 (Homo sapiens) (UniProt O95398). The experiment in a line: Confirmatory qHTS for antagonist of cAMP-regulated guanine nucleotide exchange factor 3 (EPAC1) (AID 1645880). Also: nearly all actives have a fitted effect of over 55% in size. The procedure, abridged:
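Nucleotide exchange uses 100 nM EPAC1, 250 nM RAP1B-BODIPY-GDP and 50 uM GDP, with compounds in a concentration-titration series. After 5 min at room temperature, fluorescence (480 nm ex/540 nm em) is read every 5 min for 30 min. Data are normalized to control ATA and DMSO.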

Test [11] has the same target. The test is described as follows: Confirmatory qHTS for agonist of cAMP-regulated guanine nucleotide exchange factor 3 (EPAC1) (AID 1645881).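 Also: EPAC1 catalysed release of BODIPY-GDP from Rap1B seen as fluorescence loss; nearly all actives have a fitted effect of over 75% in size.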
Test [12] addresses Rap guanine nucleotide exchange factor 4 (Homo sapiens) (UniProt Q8WZA2). The experiment in a line: Confirmatory qHTS for agonist of cAMP-regulated guanine nucleotide exchange factor 4 (EPAC2) (AID 1645884).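 Also: nucleotide exchange releases bodipy-GDP from Rap1 and this lowers its fluorescence; nearly all actives have a fitted effect of over 65% in size.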
For test [13] the target is unchanged. The experiment in a line: Confirmatory qHTS for antagonist of cAMP-regulated guanine nucleotide exchange factor 4 (EPAC2) (AID 1645885). Also: nearly all actives have a fitted effect of over 25% in size.

Results filed as inconclusive are left out. Where a call stands in place of a potency, no number is given. Calls of active or inactive are those of the source. Unless noted, calls follow the shape of the dose curve; as a rule, active = well fitted curve in the direction sought with a large enough effect; inconclusive = small, poorly fitted or top-dose-only effect, or another doubt; inactive = no such curve, though single readings can be large; an effect the other way counts as inactive or inconclusive.

Chain of Rap guanine nucleotide exchange factor 3 (Homo sapiens) (O95398 whole entry, looked up): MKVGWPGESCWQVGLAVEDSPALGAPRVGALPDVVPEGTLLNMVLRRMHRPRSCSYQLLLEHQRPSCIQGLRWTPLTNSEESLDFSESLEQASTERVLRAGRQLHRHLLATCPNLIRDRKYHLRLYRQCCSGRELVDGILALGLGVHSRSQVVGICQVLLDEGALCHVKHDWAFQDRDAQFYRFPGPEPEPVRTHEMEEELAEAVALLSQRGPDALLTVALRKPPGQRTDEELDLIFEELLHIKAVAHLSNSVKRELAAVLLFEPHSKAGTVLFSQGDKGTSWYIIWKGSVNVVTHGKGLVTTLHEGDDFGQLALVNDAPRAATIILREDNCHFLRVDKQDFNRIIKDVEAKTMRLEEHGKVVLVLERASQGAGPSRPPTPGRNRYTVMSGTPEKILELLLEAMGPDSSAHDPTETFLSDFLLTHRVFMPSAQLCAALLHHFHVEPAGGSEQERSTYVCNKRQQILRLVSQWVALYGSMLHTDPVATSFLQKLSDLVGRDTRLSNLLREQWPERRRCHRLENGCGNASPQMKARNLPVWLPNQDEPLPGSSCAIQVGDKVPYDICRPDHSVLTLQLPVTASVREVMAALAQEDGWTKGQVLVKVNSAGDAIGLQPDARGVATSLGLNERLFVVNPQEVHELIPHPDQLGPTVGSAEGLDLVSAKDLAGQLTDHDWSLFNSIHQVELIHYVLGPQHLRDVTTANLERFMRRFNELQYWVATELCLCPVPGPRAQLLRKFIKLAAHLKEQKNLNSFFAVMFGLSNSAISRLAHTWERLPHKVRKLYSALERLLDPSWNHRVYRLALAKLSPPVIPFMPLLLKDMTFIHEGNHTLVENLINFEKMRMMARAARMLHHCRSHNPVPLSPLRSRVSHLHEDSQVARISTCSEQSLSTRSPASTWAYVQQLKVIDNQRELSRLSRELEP
Chain of Rap guanine nucleotide exchange factor 4 (Homo sapiens) (Q8WZA2 whole entry, looked up): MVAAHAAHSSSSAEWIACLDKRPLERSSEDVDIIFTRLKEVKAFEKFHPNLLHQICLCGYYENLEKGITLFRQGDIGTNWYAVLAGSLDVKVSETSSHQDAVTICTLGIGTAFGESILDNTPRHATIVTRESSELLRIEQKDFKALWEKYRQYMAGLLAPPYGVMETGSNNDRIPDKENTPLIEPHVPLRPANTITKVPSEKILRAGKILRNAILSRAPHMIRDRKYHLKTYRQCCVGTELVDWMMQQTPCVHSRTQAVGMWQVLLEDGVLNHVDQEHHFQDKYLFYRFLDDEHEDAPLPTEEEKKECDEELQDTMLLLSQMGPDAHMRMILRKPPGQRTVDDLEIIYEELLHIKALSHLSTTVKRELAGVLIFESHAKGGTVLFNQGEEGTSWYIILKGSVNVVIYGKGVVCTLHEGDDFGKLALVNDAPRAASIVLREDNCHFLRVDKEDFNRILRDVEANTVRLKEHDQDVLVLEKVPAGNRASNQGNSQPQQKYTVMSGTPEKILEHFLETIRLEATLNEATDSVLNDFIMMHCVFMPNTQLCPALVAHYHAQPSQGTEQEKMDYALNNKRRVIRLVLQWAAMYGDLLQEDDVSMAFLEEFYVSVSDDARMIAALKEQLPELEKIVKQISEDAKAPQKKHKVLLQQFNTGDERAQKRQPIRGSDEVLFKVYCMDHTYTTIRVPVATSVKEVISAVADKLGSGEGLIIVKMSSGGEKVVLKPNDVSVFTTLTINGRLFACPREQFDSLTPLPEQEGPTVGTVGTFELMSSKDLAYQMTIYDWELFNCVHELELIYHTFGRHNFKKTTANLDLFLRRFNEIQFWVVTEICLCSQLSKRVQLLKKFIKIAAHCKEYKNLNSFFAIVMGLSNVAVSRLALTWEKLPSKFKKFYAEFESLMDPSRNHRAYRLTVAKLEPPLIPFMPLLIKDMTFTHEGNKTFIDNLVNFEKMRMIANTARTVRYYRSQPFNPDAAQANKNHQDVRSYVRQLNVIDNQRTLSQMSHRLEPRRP
Chain of Cytochrome P450 1A2 (Homo sapiens) (P05177 whole entry, looked up): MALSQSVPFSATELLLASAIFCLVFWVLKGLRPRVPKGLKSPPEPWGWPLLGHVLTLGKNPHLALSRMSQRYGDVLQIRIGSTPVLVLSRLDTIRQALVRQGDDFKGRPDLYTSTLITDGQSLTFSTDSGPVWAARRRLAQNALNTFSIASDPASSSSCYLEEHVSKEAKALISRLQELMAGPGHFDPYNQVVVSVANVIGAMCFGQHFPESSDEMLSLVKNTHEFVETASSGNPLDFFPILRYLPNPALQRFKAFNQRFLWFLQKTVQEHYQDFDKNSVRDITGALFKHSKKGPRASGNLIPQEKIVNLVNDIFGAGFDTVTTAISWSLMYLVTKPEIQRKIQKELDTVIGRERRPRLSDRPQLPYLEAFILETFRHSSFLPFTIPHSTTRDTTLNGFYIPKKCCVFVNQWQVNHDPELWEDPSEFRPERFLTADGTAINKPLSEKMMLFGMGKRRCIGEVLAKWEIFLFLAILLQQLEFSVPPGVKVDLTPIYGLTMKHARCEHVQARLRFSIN
Chain of Lysosomal acid glucosylceramidase (Homo sapiens) (P04062 whole entry, looked up): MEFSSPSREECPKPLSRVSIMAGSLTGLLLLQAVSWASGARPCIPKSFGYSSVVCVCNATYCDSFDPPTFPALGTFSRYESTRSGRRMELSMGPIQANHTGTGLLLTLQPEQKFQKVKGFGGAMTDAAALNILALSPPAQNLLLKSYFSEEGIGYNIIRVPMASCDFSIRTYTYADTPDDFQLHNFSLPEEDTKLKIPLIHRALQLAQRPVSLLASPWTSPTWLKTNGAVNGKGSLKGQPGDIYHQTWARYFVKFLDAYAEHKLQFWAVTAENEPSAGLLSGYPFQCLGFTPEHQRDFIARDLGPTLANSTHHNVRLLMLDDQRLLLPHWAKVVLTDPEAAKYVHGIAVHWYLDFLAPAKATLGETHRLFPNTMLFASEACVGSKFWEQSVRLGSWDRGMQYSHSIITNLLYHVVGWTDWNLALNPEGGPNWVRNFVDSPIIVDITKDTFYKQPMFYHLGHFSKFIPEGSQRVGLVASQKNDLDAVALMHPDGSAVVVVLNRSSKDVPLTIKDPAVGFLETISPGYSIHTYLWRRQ
Chain of Glucocorticoid receptor (Homo sapiens) (P04150 whole entry, looked up, the tested form may be a part): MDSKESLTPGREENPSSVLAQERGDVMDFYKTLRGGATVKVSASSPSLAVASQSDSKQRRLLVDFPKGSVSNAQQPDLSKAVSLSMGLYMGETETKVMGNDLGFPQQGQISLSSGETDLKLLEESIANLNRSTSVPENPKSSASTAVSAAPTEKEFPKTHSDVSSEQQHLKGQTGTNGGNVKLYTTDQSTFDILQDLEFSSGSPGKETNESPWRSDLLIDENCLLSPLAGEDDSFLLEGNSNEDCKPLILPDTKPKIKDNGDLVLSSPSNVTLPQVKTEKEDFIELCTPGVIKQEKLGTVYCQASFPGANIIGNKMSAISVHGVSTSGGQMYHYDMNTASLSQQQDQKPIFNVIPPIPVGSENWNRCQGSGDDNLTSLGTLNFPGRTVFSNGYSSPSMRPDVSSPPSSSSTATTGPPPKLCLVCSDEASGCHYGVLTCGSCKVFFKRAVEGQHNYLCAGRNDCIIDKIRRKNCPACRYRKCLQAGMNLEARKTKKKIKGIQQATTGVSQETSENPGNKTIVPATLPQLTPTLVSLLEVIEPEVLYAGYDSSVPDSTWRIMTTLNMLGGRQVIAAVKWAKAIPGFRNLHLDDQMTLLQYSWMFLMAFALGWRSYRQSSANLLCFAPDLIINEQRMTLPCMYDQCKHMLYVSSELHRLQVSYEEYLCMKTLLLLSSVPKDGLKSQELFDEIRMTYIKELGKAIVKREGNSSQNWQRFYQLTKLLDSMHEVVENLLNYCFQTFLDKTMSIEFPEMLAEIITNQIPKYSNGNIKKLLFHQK

As for `C[C@@]12CC(=O)C3=C(CCCC3=O)N1CCc1ccccc12`, in test [1], the Potency entry is “inactive”.
On to `O=C1CC(c2ccc(O[C@@H]3OC(CO)[C@@H](O)C(O)C3O)cc2)Oc2cc(O)ccc21` (stereo partly drawn), for which the Potency entry in [1] was “inactive”.
As to `Cc1nc2[nH]c(=O)[nH]c(=O)c2[nH]1`, in test [1], the Potency entry is “inactive”.
On to `CC1=NN(c2ccc([N+](=O)[O-])cc2)C(=O)C1[N+](=O)[O-]` (stereo not drawn), for which the Potency entry in [1] is “inactive”.
Regarding `COc1cc2c(cc1O)-c1ccccc1CN(C)C2`, in [1], the Potency entry is “inactive”.
Turning to `CC12CC[C@@](C(=O)O)(C(=O)C1=O)C2(C)C`, the Potency entry in test [1] is “inactive”.
On to `COc1cc(C)c(CC/C(C)=C/C=C/C(C)=O)c(C)c1C`, for which the Potency result in [1] is “inactive”.
Still for that read-out and setting: the same measure for `N=c1ccn2c(n1)OCC1C2O[C@@H](O)[C@H]1O` (stereo partly drawn): “inactive”; for `O=c1oc2cc(O)ccc2cc1-c1ccc2c(c1)OCCO2`: “inactive”; for `COc1c2c(cc3c1C(CC(O)C(C)C)N(C)CC3)OCO2` (stereo not drawn): “inactive”.
With `COc1ccc([C@@H](C)C(=O)c2ccc(O)cc2O)cc1`, the Potency result in [1] was “inactive”.
Consider `C=C1CCC2[C@](C)(CO)[C@H](O)CC[C@@]2(C)[C@@H]1C/C=C1/C(=O)OC[C@H]1O` (stereo partly drawn), for which the Potency entry in test [1] is “inactive”.
Take `COc1c2c(cc3c1C(c1c(O)c4ccccc4oc1=O)N(C)CC3)OCO2` (stereo not drawn): the Potency result in test [1] was “inactive”.
For the compound `CC(C)C1NC(C(=O)O)Cc2c1[nH]c1ccccc21` (stereo not drawn), the Potency result in test [1] was “inactive”.
As to `COCC(=O)N1CCC2(CC1)CN(c1ccccn1)C2`, the results for the Potency in test [2] and in test [7] were > 11.4 µM (inactive) and > 46 µM (inactive), respectively. For the same compound, the activity change, negative = inhibition in test [3] is -0.233% (inactive); in [5], 1.7% (inactive); in test [9] (at 57.5 µM (top of the series)), 1.23% (inactive). Besides, the Potency entry in [4], in [8], in [1], in test [10] and in test [13] was “inactive” in each case. Also, in test [6], the activity, negative = inhibition was 9.91% (inactive). For the same compound, the max response in [9] (measured here: cell count channel max response) was 1.59%; in test [9] (measured here: lipid channel max response) it was 3.63%. Moreover, the compound was classed as inactive in test [11] and in [12].
Turning to `C=C[C@]1(C)Cc2occ(C)c2C[C@H]1C(=C)C(=O)O`, the Potency result in test [1] was “inactive”.
Turning to `COc1cc2c(cc1OC)C1CCC3=C([C@H](C)OC3=O)N1CC2` (stereo partly drawn), the Potency result in [1] is “inactive”.
Take `COc1ccc2c(c1)OC[C@H]1c3cc4c(cc3O[C@@H]21)OCO4`: the Potency entry in test [1] was “inactive”.
On the same count and under the same terms, the same measure for `COc1ccc([C@@H]2[C@@H](O)[C@H](O)[C@@H](C)N2C)cc1OC`: “inactive”.
